Compounds with a hit are over-represented: about 10% of the library has one in this group of screens.
VP16 counter – counter-screen for ROR gamma inhibitors: Gal4-VP16 reporter | Drosophila S2 Gal4-VP16 UAS-luciferase, luminescence, 20 h | Potency, µM (titrated, usually from 53.6 µM), for inactives: top-dose activity, negative = inhibition, usual class: inhibitors | 3.5% of 310,000 active | AID 2546;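 further: Gal4-VP16 expression switched on by copper sulfate through the metallothionein promoter; on the % scale 0 is the no-effect control and ±100 the full control effect; nearly all actives have a fitted effect of over 50% in size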
RORgamma inh – ROR gamma (mouse) transcription inhibition; P51450; Drosophila S2 Gal4-RORgamma UAS-luciferase reporter, 20 h; Potency, µM (top dose mostly 53.6 µM), for inactives: at the top dose activity change, negative = inhibition, actives largely listed as inhibitors; 5.4% of 310,000 active; AID 2551; further: on the % scale 0 is the no-effect control and ±100 the full control effect; nearly all actives have a fitted effect of over 60% in size
Target sequence (P51450 whole entry, looked up, the tested form may be a part): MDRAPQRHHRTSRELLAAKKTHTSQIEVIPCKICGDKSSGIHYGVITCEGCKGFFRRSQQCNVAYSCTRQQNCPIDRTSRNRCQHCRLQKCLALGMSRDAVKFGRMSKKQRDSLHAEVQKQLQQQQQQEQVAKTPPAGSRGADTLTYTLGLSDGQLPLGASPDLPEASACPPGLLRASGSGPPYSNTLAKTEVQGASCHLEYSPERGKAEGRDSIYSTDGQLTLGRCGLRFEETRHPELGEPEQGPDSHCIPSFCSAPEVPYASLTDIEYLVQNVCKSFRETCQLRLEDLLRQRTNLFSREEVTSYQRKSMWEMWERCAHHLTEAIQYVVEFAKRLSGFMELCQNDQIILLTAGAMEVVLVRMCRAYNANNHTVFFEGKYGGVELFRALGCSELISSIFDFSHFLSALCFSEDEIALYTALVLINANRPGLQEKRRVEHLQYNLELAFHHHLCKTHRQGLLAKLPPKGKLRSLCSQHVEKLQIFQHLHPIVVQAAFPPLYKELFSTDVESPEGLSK
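Stable Schneider cell line, Gal4 DNA-binding domain fused to ROR gamma, UAS-luciferase. Cmpd 1 hr RT → CuSO4 700 uM final → 20 hr RT → luciferase reagent 10 min → luminescence.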
KB-V1 MDR tox – kills drug-selected multidrug resistant KB-V1 cells | KB-V1 MDR cells viability, CellTiter-Glo, 72 h | Potency, µM (series often up to 46.1 µM), hits mostly cytotoxic | 3.4% of 400,000 active; further: on the % scale 0 is the no-effect control and ±100 the full control effect; nearly all actives have a fitted effect of over 60% in size
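Cytotoxicity toward P-gp-expressing KB-V1 cells was determined as loss of CellTiter-Glo luminescence after 72 h at 37 degrees C. Compounds were tested in quantitative HTS format across a concentration range, with curves fitted to normalized data.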
SW480 rereplic – induces DNA re-replication in SW480 colon adenocarcinoma cells. Potency, µM (highest dose often 46.1 µM), for the others: top-dose re-replication activation, most hits filed as activators. 1.8% of 340,000 active. SW480 DNA re-replication, Hoechst DNA content imaging, 48 h; further: % of control where 0% means no effect; nearly all actives have a fitted effect of over 55% in size
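Treated cells incubate 48 hr (37 C, 5% CO2), are stained 40 min with Hoechst, and nuclear fluorescence is enumerated; a rise in nuclei with high DNA signal marks re-replication.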
MCF10A rerep – inducers of DNA re-replication in MCF 10A breast cells; MCF 10A DNA re-replication, Hoechst nuclear intensity, 48 h; Potency, µM (doses to about 46.1 µM), for inactives: at the highest dose activity, positive = re-replication, most hits filed as activators; 2.9% of 350,000 active; further: % of control where 0% means no effect; nearly all actives have a fitted effect of over 50% in size
KB-3-1 tox – kills parental KB-3-1 adenocarcinoma cells; 1.4% of 400,000 active; KB-3-1 viability, CellTiter-Glo ATP luminescence, 72 h; Potency, µM (top dose mostly 46.1 µM), most hits filed as cytotoxic; further: on the % scale 0 is the no-effect control and ±100 the full control effect; nearly all actives have a fitted effect of over 60% in size
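Screening of KB-3-1 cells (DMEM, 10% FBS, phenol-red free) ran from lowest to highest compound concentration; after 72 h at 37 °C viability was read luminescently and curves fitted.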
Numbers without * were called inactive; ! = not confirmed by another sample; [ ] = remark or other dose. The call rests on the fitted dose curve; in most records, active means well fitted curve in the direction sought with a large enough effect; inconclusive means small, poorly fitted or top-dose-only effect, or another doubt; inactive means no such curve, though single readings can be large; an effect the other way counts as inactive or inconclusive. Potency means the concentration at half of the fitted maximal effect.

`CN(C)Cc1ccccc1-c1cncnc1NCc1cccs1` gave VP16 counter 0.1% and RORgamma inh 0.6%.
For CCCCCCCCN1C(=O)[C@H](CC(=O)N2CCN(C(=O)c3ccco3)CC2)C[C@@]2(C(=O)OC)CC(C)(C)CC=C12 the results were KB-V1 MDR tox inconclusive and KB-3-1 tox inactive.
`O=C(Cn1cnc2ccccc21)N/N=C/c1cccs1` gave VP16 counter 1.3%, RORgamma inh -42.0%, KB-V1 MDR tox inactive, SW480 rereplic 0.0%, MCF10A rerep -0.3% and KB-3-1 tox inactive.
Screening CCOC(=O)c1cnc2ccccc2c1Nc1cccc(OC)c1 returned KB-V1 MDR tox inconclusive and KB-3-1 tox inactive.
Screening CC(C)OC(=O)C(C(=O)OC(C)C)=C1SC=CS1 returned VP16 counter 16.6%, RORgamma inh 6.9%[10 µM], SW480 rereplic -10.9% and MCF10A rerep -1.8%.
For CC(=O)c1ccc(S(=O)(=O)NCC(=O)N2CCN(C/C=C/c3ccccc3)CC2)cc1 the results were KB-V1 MDR tox 18.4µM*, SW480 rereplic 4.3%, MCF10A rerep 19.0% and KB-3-1 tox inactive.
For COCCCNC(=O)c1c(NC(=O)Cc2coc3cc(C)ccc23)sc2c1CCCC2 the results were KB-V1 MDR tox inactive and KB-3-1 tox inactive.
CCOc1cc(NC(=S)NC)c(OCC)cc1NC(=O)c1ccc(OC)cc1 was read as VP16 counter inconclusive, RORgamma inh 10µM*, KB-V1 MDR tox inactive, SW480 rereplic -2.3%, MCF10A rerep 7.1% and KB-3-1 tox inactive.
CN1CC=C2C(C#N)=C(N)C(C#N)(C#N)C(CCc3ccccc3)C2C1 (centres undefined) was read as VP16 counter inconclusive, RORgamma inh -0.1%, KB-V1 MDR tox 18.4µM*, SW480 rereplic 5.1%, MCF10A rerep 16.7% and KB-3-1 tox inactive.
`Cc1c(NC2(c3nnnn3-c3ccc(Br)cc3)CCCCC2)c(=O)n(-c2ccccc2)n1C` gave VP16 counter -26.6%, RORgamma inh -42.5%, KB-V1 MDR tox 3.66µM*, SW480 rereplic 2.9%, MCF10A rerep 4.0% and KB-3-1 tox inactive.
For COCCCNC(=O)/C(C#N)=C/c1cccc(NC(=O)c2ccccc2Cl)c1 the results were VP16 counter -22.9%, RORgamma inh inconclusive, KB-V1 MDR tox inconclusive, SW480 rereplic 1.64µM*, MCF10A rerep 25.9% and KB-3-1 tox inactive.
`C=CCn1c(N2CCCC2)nc2c1c(=O)[nH]c(=O)n2C` gave VP16 counter -1.0%, RORgamma inh 8.8%, KB-V1 MDR tox inactive, SW480 rereplic -4.4%, MCF10A rerep 4.1% and KB-3-1 tox inactive.
Screening NCCCCCCNS(=O)(=O)c1cccc2c(Cl)cccc12 returned VP16 counter 14.9%, RORgamma inh 25.4%, KB-V1 MDR tox inconclusive, SW480 rereplic -117.2%, MCF10A rerep -30.1% and KB-3-1 tox inconclusive.
Screening COc1c(-c2ccc(O)c(O)c2)oc2cc(O)cc(O)c2c1=O returned VP16 counter 11.2µM*!, RORgamma inh inconclusive, KB-V1 MDR tox inactive, SW480 rereplic inconclusive, MCF10A rerep 16.0% and KB-3-1 tox inactive.
Screening O=C(N/N=C/c1c(Cl)cccc1Cl)c1cccc(F)c1 returned VP16 counter inconclusive, RORgamma inh inconclusive, KB-V1 MDR tox inactive, SW480 rereplic 3.6%, MCF10A rerep -9.1% and KB-3-1 tox inactive.
`C=CCN(C(C(=O)OC)C(C)C)S(=O)(=O)CCl` (centres undefined) gave VP16 counter -1.1% and RORgamma inh -13.6%.
Screening CCOc1ccc2nc(NC(=O)CSc3nc4c(c(=O)n(C)c(=O)n4C)n3C(C)C)sc2c1 returned VP16 counter -0.4%, RORgamma inh 1.1%, KB-V1 MDR tox 3.66µM*, SW480 rereplic 4.9%, MCF10A rerep inconclusive and KB-3-1 tox inconclusive.
Screening C[C@@H]1C[C@H](Nc2ccccc2)c2ccccc2N1C(=O)c1cccnc1 returned VP16 counter 7.3%, RORgamma inh 2.1%, KB-V1 MDR tox inconclusive, SW480 rereplic inconclusive, MCF10A rerep 13µM* and KB-3-1 tox inconclusive.
Screening CC1(C)CC(=O)C2=C(C1)O[C@@]1(CCCCN3C(=O)c4ccccc4C3=O)Cc3ccccc3C2O1 returned VP16 counter -12.6%[10 µM] and RORgamma inh -14.6%[10 µM].
For COc1ccc(/C=C/c2nccc3c2[nH]c2ccccc23)cc1 the results were KB-V1 MDR tox inactive and KB-3-1 tox inactive.
For O=C(CN(c1cccc(C(F)(F)F)c1)S(=O)(=O)c1ccc(Cl)c([N+](=O)[O-])c1)NCc1ccc(F)cc1 the results were VP16 counter inconclusive, RORgamma inh -31.3%, KB-V1 MDR tox inactive, SW480 rereplic inconclusive, MCF10A rerep 2.91µM* and KB-3-1 tox inconclusive.
Screening CCCCC(=O)Nc1ccc(OCc2cc(=O)n3ccc(C)cc3n2)cc1 returned KB-V1 MDR tox inactive and KB-3-1 tox inactive.
Screening CCOc1cc(/C=N/Nc2nc(N3CCCC3)nc(N3CCCC3)n2)ccc1O returned VP16 counter 5.01µM*, RORgamma inh 5.62µM*, KB-V1 MDR tox inconclusive, SW480 rereplic 14.8%, MCF10A rerep 5.5% and KB-3-1 tox inactive.
For O=C(O)COc1ccc(/C=N/NC(=O)COc2nsnc2N2CCOCC2)cc1 the results were VP16 counter -0.5%, RORgamma inh 4.0%, KB-V1 MDR tox inactive, SW480 rereplic -1.5%, MCF10A rerep -5.1% and KB-3-1 tox inactive.
For O=C(c1ccccc1F)N(Cc1nc2ccccc2c(=O)[nH]1)C1CCCC1 the results were VP16 counter 7.94µM*, RORgamma inh 2.82µM*, KB-V1 MDR tox inactive, SW480 rereplic -1.8%, MCF10A rerep 12.0% and KB-3-1 tox inactive.
CC1(C(=O)NCc2ccccc2)Cc2c(-c3cccc(C(N)=O)c3)ccnc2O1 (centres undefined) was read as KB-V1 MDR tox inactive and KB-3-1 tox 6.51µM*.
COc1ccccc1OCC(=O)N/N=C/C=C/c1ccc([N+](=O)[O-])o1 was read as VP16 counter 10µM*, RORgamma inh 11.2µM*, KB-V1 MDR tox 16.4µM*, SW480 rereplic inconclusive, MCF10A rerep inconclusive and KB-3-1 tox inconclusive.
Cc1ccnc(NC(=S)N2CCN(c3cccc(N(C)C)c3)CC2)c1 was read as KB-V1 MDR tox inactive and KB-3-1 tox inactive.
Screening Cc1cccc(OCC(=O)NCc2ccccc2)c1 returned VP16 counter 29.8%, RORgamma inh 44.4%, KB-V1 MDR tox inactive, SW480 rereplic 4.5%, MCF10A rerep -1.7% and KB-3-1 tox inactive.
